In PubChem BioAssay (Tox21):
A number with no mark means an inactive call. Activity calls are given as the source filed them. Calls follow the shape of the dose curve; as a rule, active = well fitted curve in the direction sought with a large enough effect in the repeat runs; inconclusive = weak or mixed curves; inactive = flat fitted curve, though single readings scatter. Starred links: 1 amine or outer side, 2 acyl side, 3 side chain; linkers in the order of their positions; H or OH if unused. Positions of bridges follow the written chain, without caps; N, C: chain ends. Non-standard residues stand in square brackets, D forms with d. Residues, ends and D or L forms follow the SMILES beside them. Chains are numbered I, II in the order given. Actinocin(9to1) = Cc1c2oc3c(C)ccc(C(=O)[*:1])c3nc-2c(C(=O)[*:2])c(N)c1=O; NMeV = CN[C@H](C(=O)O)C(C)C; Sar = CNCC(=O)O

Assay: qHTS assay to test for compound auto fluorescence at 590 nm (red) in HEK293 cells (AID 720679)
Settings: red autofluorescence 540/590 nm; series mostly up to 91.3 µM
From the text: National Center for Advancing Translational Sciences [NCATS]
NIH Chemical Genomics Center [NCGC]
U.S. Environmental Protection Agency [EPA]
National Institutes of Environmental Health Sciences [NIEHS]
National Toxicology Program [NTP]
U.S. Food and Drug Administration [FDA]
Compound auto fluorescence often interferes with screening of the compound library against various biological targets and signaling pathways. Some of these compounds may have fluorophoric properties. Such properties may interfere with the assay outputs resulting in false positives and/or negatives. To decrease such complications and ensure the compound activities are relevant in terms of biological response, the Tox21 10K compound library was screened for auto fluorescence.
From the fluorophores used as reporter signals in our screening assays, the auto fluorescence equivalencies of compounds against three fluorophores have been evaluated: Triamterene, Fluorescein and Rose Bengal sodium for blue, green and red fluorescence, respectively. The fluorescence intensities were measured using Excitation/Emission wavelengths at 405/460nm, 485/535nm and 540/590nm for blue, green and red labels, respectively. This assay includes the red fluorescence data.
Tox21 Assay Protocol Summary:
2,000 HEK293 cells in 5 uL of culture medium containing 10% dialyzed FBS per well were dispensed into black wall/clear bottom 1536-well plates using a Multidrop Combi Dispenser (Thermo Scientific). The assay plates were incubated for 4-5 hr at 37C to allow cell attachment to the well bottom, followed by the transfer of 23 nL compound or DMSO vehicle by a pintool work station (Kalypsys, San Diego, CA). After the assay plates were incubated overnight at 37C and 5% CO2, fluorescence intensities in the assay plates were measured by an Envision (PerkinElmer, Shelton, CT) plate reader using three labels for measuring blue, green and red fluorescence at […] 460, 535 and 590nm respectively.
% is scaled to controls: 0 for no effect and ±100 for the full control effect.

Row | Compound | outcome | fluorescence, % of fluorescent control
1 | CC(C)C(=O)c1c(C(C)C)nn2ccccc12 | inactive | 
2 | O=C(OCc1ccccc1)c1ccc(O)cc1 | inactive | 
3 | c1ccc2c(c1)-c1cccc3c1c-2cc1ccccc13 | inactive | 
4 | CC(=O)O[C@]1(C(C)=O)CC[C@H]2[C@@H]3C[C@H](C)C4=CC(=O)CC[C@]4(C)[C@H]3CC[C@@]21C | inactive | 
5 | O=C(O)c1cn(-c2ccc(F)cc2)c2cc(N3CCNCC3)c(F)cc2c1=O | inactive | 
6 | CCC(=O)/C=C/C1C(C)=CCCC1(C)C (stereo not given) | inactive | 
7 | Cc1cccc(O)c1C | inactive | 
8 | Oc1ccc(Cl)cc1Cc1cc(Cl)ccc1O | inactive | 
9 | CC[C@H]1CN2CCc3cc(OC)c(OC)cc3[C@@H]2C[C@@H]1C[C@H]1NCCc2cc(OC)c(OC)cc21 | inactive | 
10 | CC(=O)CC(C)=O | inactive | 
11 | CC1COC(=O)O1 (stereo not given) | inactive | 
12 | NC(Cc1ccc(Cl)cc1)C(=O)O (stereo not given) | inactive | 
13 | CC(C)CCOC(=O)c1ccc(N(C)C)cc1 | inactive | 
14 | O=S(=O)(O)c1ccc2nc(-c3ccccc3)[nH]c2c1 | inactive | 
15 | NCCCCCC(=O)O |  | 0.0137% [at 18.6 µM]
16 | Nc1cc(Cl)c(-c2cc(Cl)c(N)cc2Cl)cc1Cl | inactive | 
17 | Nc1ccc(O)cc1 | inactive | 
18 | COC(=O)/C=C/c1ccccc1 | inactive | 
19 | CC1=CC(=O)c2ccccc2C1=O | inactive | 
20 | Cc1c2oc3c(C)ccc(C(=O)N[C@@H]4C(=O)N[C@H](C(C)C)C(=O)N5CCC[C@H]5C(=O)N(C)CC(=O)N(C)[C@@H](C(C)C)C(=O)O[C@@H]4C)c3nc-2c(C(=O)N[C@@H]2C(=O)N[C@H](C(C)C)C(=O)N3CCC[C@H]3C(=O)N(C)CC(=O)N(C)[C@@H](C(C)C)C(=O)O[C@@H]2C)c(N)c1=O (I: T[dV]P[Sar][NMeV] / II: T[dV]P[Sar][NMeV]; ester I:1-I:C, II:1-II:C; linker I:N-II:N via Actinocin(9to1)) | inactive | 

Row | Compound | outcome | fluorescence, % of fluorescent control
21 | O=c1n(CC2CO2)c(=O)n(CC2CO2)c(=O)n1CC1CO1 (stereo not given) | inactive | 
22 | CCOc1ccc2c(c1)C(C)=CC(C)(C)N2 | inactive | 
23 | CN(C)c1ccc(C(=C2C=CC(=[N+](C)C)C=C2)c2ccccc2)cc1 | inactive | 
24 | Cc1c(O)cccc1C(=O)N[C@@H](CSc1ccccc1)[C@H](O)CN1C[C@H]2CCCC[C@H]2C[C@H]1C(=O)NC(C)(C)C | inactive | 
25 | c1cnc2cc3c(cc2n1)C1CNCC3C1 | inactive | 
26 | Clc1ccc2c(c1)C(N1CCNCC1)=Nc1ccccc1O2 | inactive | 
27 | CC(C)(C)c1ccccc1 | inactive | 
28 | NC(N)=NC(=O)Cc1c(Cl)cccc1Cl | inactive | 
29 | CC(=O)Nc1ccc(C(=O)CCl)cc1 | inactive | 
30 | COc1ccc(COC(C)=O)cc1 | inactive | 
31 | C[N+]1([O-])CCOCC1 | inactive | 
32 | NC(N)=Nc1nc(CSCC/C(N)=N/S(N)(=O)=O)cs1 | inactive | 
33 | CC(=O)C1=C(C)[C@@H]2C[C@@]3(C1)[C@H](C)CC[C@H]3C2(C)C | inactive | 
34 | Nc1ccc2cc3ccccc3cc2c1 | inactive | 
35 | COc1cc(C(=S)N2CCOCC2)ccc1O | inactive | 
36 | CCOc1ccccc1C(N)=O | inactive | 
37 | CCCCOCCOC(=O)c1ccccc1C(=O)OCCOCCCC | inactive | 
38 | COC(=O)[C@H]1[C@H]2C[C@@H]3c4[nH]c5cc(OC)ccc5c4CCN3C[C@H]2C[C@@H](OC(=O)c2cc(OC)c(OC)c(OC)c2)[C@@H]1OC | inactive | 
39 | CCN1CCCC1CNC(=O)c1cc(S(=O)(=O)CC)c(N)cc1OC (stereo not given) | inactive | 
40 | CC(C)(c1ccccc1)c1ccc(Nc2ccc(C(C)(C)c3ccccc3)cc2)cc1 | inactive | 
